Values joined by “and” are separate entries in the source; they are usually repeats but may differ in a detail not shown here. Identical values can stand only once. Records with an inconclusive call do not appear. Active and inactive are the calls of the source. Calls follow the shape of the dose curve; as a rule, active = well fitted curve in the direction sought with a large enough effect in the repeat runs; inconclusive = weak or mixed curves; inactive = no such curve, though single readings can be large; an effect the other way counts as inactive or inconclusive.
Key:
[1] = A CellTox Green Cytotoxicity Assay to monitor cytotoxicity in HEK293 cells - 40 hour (AID 1224871); details: CellTox Green fluorescence; series mostly up to 76.8 µM; also: nearly all actives have a fitted effect of over 45% in size; also: potency is read from the fitted curve at half-maximal effect
How it was run: (§1)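 Cells (HEK293, 600/well) and dye reagent are dispensed together. After 5 h at 37 C, 23 nL compound is pinned in. Plates stay at 37 C for 40 h with fluorescence read at 0h, 8h, 16h, 24h, 32h and 40h.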

[2] = qHTS RealTime-Glo MT Cell Viability Assay in HepG2 cells - 8 hour (AID 1224873); details: RealTime-Glo luminescence; series mostly up to 76.8 µM; also: nearly all actives have a fitted effect of over 55% in size
How it was run: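 Real-time viability: cells seeded at 600 per well together with NanoLuc and cell-permeant prosubstrate, compounds added after 5 h incubation. Luminescence tracked at 0, 8, 16, 24, 32 and 40 h of exposure.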

[3] = qHTS RealTime-Glo MT Cell Viability Assay in HEK293 cells - 40 hour (AID 1224874); details: RealTime-Glo luminescence; max response: stronger effect = lower value; also: nearly all actives have a fitted effect of over 50% in size; also: potency is read from the fitted curve at half-maximal effect
How it was run: (§2)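 Real-time viability in HEK293: signal arises when living cells convert a prosubstrate for NanoLuc in the medium, so luminescence tracks viable cell number. Compound (23 nL, DMSO) added 5 h post-seeding; kinetic reads at 0–40 h, 37 C.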

[4] = A CellTox Green Cytotoxicity Assay to monitor cytotoxicity in HEK293 cells - 24 hour (AID 1224875); details: CellTox Green fluorescence; series mostly up to 76.8 µM; also: nearly all actives have a fitted effect of over 45% in size; also: potency is read from the fitted curve at half-maximal effect
How it was run: as §1

[5] = A CellTox Green Cytotoxicity Assay to monitor cytotoxicity in HepG2 cells - 16 hour (AID 1224876); details: CellTox Green fluorescence; series mostly up to 76.8 µM; also: nearly all actives have a fitted effect of over 45% in size; also: potency is read from the fitted curve at half-maximal effect
How it was run: (§3)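 Cells and non-lytic dye reagent are dispensed together (600 HepG2 cells/well) and incubated 5 h before DMSO compound transfer. Kinetic fluorescence is then recorded in the same wells during 40 h at 37 C.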

[6] = qHTS RealTime-Glo MT Cell Viability Assay in HepG2 cells - 32 hour (AID 1224877); details: RealTime-Glo luminescence; series mostly up to 76.8 µM; also: nearly all actives have a fitted effect of over 55% in size; also: potency is read from the fitted curve at half-maximal effect
How it was run: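 Cell number in HepG2 cultures estimated from NanoLuc luminescence generated by metabolic reduction of a prosubstrate by living cells. The homogeneous, nonlytic format allowed repeated reads at 0, 8, 16, 24, 32 and 40 h of compound exposure.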

[7] = A CellTox Green Cytotoxicity Assay to monitor cytotoxicity in HepG2 cells - 24 hour (AID 1224878); details: CellTox Green fluorescence; series mostly up to 76.8 µM; also: nearly all actives have a fitted effect of over 45% in size; also: potency is read from the fitted curve at half-maximal effect
How it was run: as §3

[8] = qHTS RealTime-Glo MT Cell Viability Assay in HEK293 cells - 0 hour (AID 1224880); details: RealTime-Glo luminescence; series mostly up to 76.8 µM; also: nearly all actives have a fitted effect of over 45% in size; also: potency is read from the fitted curve at half-maximal effect
How it was run: as §2

[9] = qHTS RealTime-Glo MT Cell Viability Assay in HEK293 cells - 16 hour (AID 1224872); details: RealTime-Glo luminescence; series mostly up to 76.8 µM; also: nearly all actives have a fitted effect of over 50% in size; also: potency is read from the fitted curve at half-maximal effect
How it was run: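 Homogeneous bioluminescent viability format in HEK293 cells (600 cells/well). Following 5 h at 37 C/5% CO2, 23 nL compound was pintooled; the signal was measured repeatedly during 40 h incubation.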

[10] = A CellTox Green Cytotoxicity Assay to monitor cytotoxicity in HepG2 cells - 40 hour (AID 1224879); details: CellTox Green fluorescence; series mostly up to 76.8 µM; also: nearly all actives have a fitted effect of over 40% in size; also: potency is read from the fitted curve at half-maximal effect
How it was run: as §3
% is scaled to controls: 0 for no effect and ±100 for the full control effect.

CC(COc1ccc(C(C)(C)C)cc1)OS(=O)OCCCl (stereo not given)
inactive: Potency [1] | Potency [2] | Potency [4] | Potency [5] | Potency [6] | Potency [7] | Potency [8]
active: Potency [3] 0.391 µM

CN1C(=O)CC(C)(c2ccccc2)C1=O (stereo not given)
inactive: Potency [1] | Potency [9] | max response [3] -3.29% | Potency [4] | Potency [5] | Potency [6] | Potency [7] | Potency [10] | Potency [8]

O=C(CCCN1CCN(c2ccc(F)cc2)CC1)NC1c2ccccc2CSc2ccccc21 (stereo not given)
active: Potency [9] 19 µM | Potency [3] 16.9 µM | Potency [6] 23.9 µM | Potency [7] 23.9 µM | Potency [10] 23.9 µM
inactive: Potency [1] | Potency [4] | Potency [8]

O=C1OCCN1/N=C/c1ccc([N+](=O)[O-])o1
inactive: Potency [1] | Potency [9] | max response [3] 2.01% | Potency [4] | Potency [5] | Potency [6] | Potency [10] | Potency [8]

Cc1cc(O)c(C(C)C)cc1Cl
inactive: Potency [9] | max response [3] -23.1% and 3.73% | Potency [6] | Potency [8]
active: Potency [1] 38.9 µM | Potency [5] 24.5 µM | Potency [10] 34.7 µM

CSc1ccc(Oc2ccc(S(N)(=O)=O)cc2CN(C)C)cc1C
active: Potency [3] 38.9 µM
inactive: Potency [1] | Potency [2] | Potency [4] | Potency [6]

NC(=O)Cn1c(=O)cc(CCN2CCN(c3nccc4sccc34)CC2)c2ccc(F)cc21
active: Potency [9] 49 µM | Potency [3] 43.6 µM
inactive: Potency [1] | Potency [4] | Potency [5] | Potency [7] | Potency [10]

CC(=O)CC(c1ccc([N+](=O)[O-])cc1)c1c(O)c2ccccc2oc1=O (stereo not given)
inactive: Potency [1] | Potency [9] | max response [3] -4.65% | Potency [4] | Potency [6] | Potency [7]

CCCCC(CC)C(=O)OCCOCCOCCOCCOC(=O)C(CC)CCCC (stereo not given)
inactive: Potency [1] | Potency [2] | Potency [4] | Potency [5] | Potency [6] | Potency [7] | Potency [10] | Potency [8]

NCC1CCCC(CN)C1 (stereo not given)
inactive: Potency [1] | Potency [9] | max response [3] -13.1% | Potency [4] | Potency [5] | Potency [6] | Potency [7] | Potency [8]

c1cc[c]([Bi]([c]2ccccc2)[c]2ccccc2)cc1
inactive: Potency [1] | Potency [9] | Potency [4] | Potency [5] | Potency [6]

CO[C@H]1C=CO[C@@]2(C)Oc3c(C)c(O)c4c(O)c(c5c(c4c3C2=O)=NC2(CCN(CC(C)C)CC2)N=5)NC(=O)/C(C)=C\C=C/[C@H](C)[C@H](O)[C@@H](C)[C@@H](O)[C@@H](C)[C@H](OC(C)=O)[C@@H]1C
inactive: Potency [1] | Potency [4] | Potency [5]
active: Potency [9] 42.7 µM | Potency [3] 38.1 µM | Potency [10] 47.9 µM

Cc1ccc(S(=O)(=O)NC2CCCCC2)cc1
inactive: Potency [1] | Potency [9] | Potency [4] | Potency [5] | Potency [6] | Potency [7] | Potency [10] | Potency [8]

COC(OC)(C(=O)c1ccccc1)c1ccccc1
inactive: Potency [1] | Potency [9] | max response [3] 1.09% | Potency [4] | Potency [5] | Potency [6] | Potency [10]

Cc1c(C(=O)NN2CCCCC2)nn(-c2ccc(Cl)cc2Cl)c1-c1ccc(Cl)cc1
inactive: Potency [1] | Potency [2] | Potency [4] | Potency [5] | Potency [6] | Potency [7] | Potency [10] | Potency [8]

CCOc1cc(N)c(Cl)cc1C(=O)NCC1CN(Cc2ccc(F)cc2)CCO1 (stereo not given)
inactive: Potency [1] | Potency [4] | Potency [6] | Potency [10] | Potency [8]
active: Potency [9] 16.9 µM | Potency [3] 16.9 µM

CC[C@@H]([C@H](C)O)n1ncn(-c2ccc(N3CCN(c4ccc(OC[C@@H]5CO[C@@](Cn6cncn6)(c6ccc(F)cc6F)C5)cc4)CC3)cc2)c1=O
inactive: Potency [1] | Potency [4] | Potency [5] | Potency [10] | Potency [8]
active: Potency [9] 5.35 µM | Potency [3] 5.35 µM

CCOC(=O)[C@@H](C)Oc1ccc(Oc2nc3ccc(Cl)cc3o2)cc1
active: Potency [9] 21.9 µM | Potency [3] 21.9 µM
inactive: Potency [1] | Potency [4] | Potency [5] | Potency [7] | Potency [8]

COCCOC(=O)C1=C(C)NC(C)=C(C(=O)OC/C=C/c2ccccc2)C1c1cccc([N+](=O)[O-])c1 (stereo not given)
inactive: Potency [1] | Potency [9] | Potency [4] | Potency [5] | Potency [10]
active: Potency [8] 5.35 µM

COC(=O)Nc1nc2ccc(C(=O)c3cccs3)cc2[nH]1
active: Potency [3] 0.134 µM | Potency [10] 0.107 µM
inactive: Potency [1] | Potency [2] | Potency [4] | Potency [5] | Potency [6] | Potency [7] | Potency [8]

CCCCCCCCCCCCCCC[C@H](O)[C@@H](N)CO
active: Potency [1] 23.9 µM | Potency [9] 21.3 µM | Potency [3] 26.8 µM | Potency [4] 21.3 µM | Potency [6] 26.8 µM | Potency [7] 26.8 µM
inactive: Potency [8]

CC(=O)N(c1onc(C)c1C)S(=O)(=O)c1ccc(N)cc1
inactive: Potency [1] | Potency [9] | max response [3] 4.86% | Potency [4] | Potency [5] | Potency [6] | Potency [7] | Potency [10] | Potency [8]

Cc1occc1C(=O)Nc1ccc(C(=O)N2CCC(F)(F)/C(=C\C(=O)N3CCC(N4CCCCC4)CC3)c3ccccc32)cc1
active: Potency [3] 6.83 µM | Potency [10] 15.3 µM
inactive: Potency [1] | Potency [2] | Potency [4] | Potency [5] | Potency [6] | Potency [7] | Potency [8]

C=CCNc1nc(NCC=C)nc(N2CCN(C(c3ccc(F)cc3)c3ccc(F)cc3)CC2)n1
inactive: Potency [1] | Potency [9] | max response [3] -23.1% | Potency [4] | Potency [5] | Potency [6] | Potency [7] | Potency [8]

CC(=O)OCC(=O)[C@@]12OC(C)(C)O[C@@H]1C[C@H]1[C@@H]3C[C@H](F)C4=CC(=O)C=C[C@]4(C)[C@@]3(F)[C@@H](O)C[C@@]12C
active: Potency [1] 26.8 µM
inactive: Potency [9] | Potency [5] | Potency [6] | Potency [7] | Potency [10]

Cc1ccccc1N1C(=O)c2cc(S(N)(=O)=O)c(Cl)cc2NC1C (stereo not given)
inactive: Potency [1] | Potency [9] | max response [3] -9.78% | Potency [4] | Potency [5] | Potency [6] | Potency [7] | Potency [8]

CCc1c2c(nc3ccc(OC(=O)N4CCC(N5CCCCC5)CC4)cc13)-c1cc3c(c(=O)n1C2)COC(=O)[C@]3(O)CC
active: Potency [3] 2.39 µM
inactive: Potency [1] | Potency [2] | Potency [4] | Potency [5] | Potency [6] | Potency [7] | Potency [8]

CCCCCCCCCCCC(=O)[O][Sn]([CH2]CCC)([CH2]CCC)[O]C(=O)CCCCCCCCCCC
inactive: Potency [2] | Potency [4] | Potency [8]
active: Potency [1] 6.74 µM | Potency [3] 7.56 µM | Potency [6] 19 µM

CO[C@@]12[C@H](COC(N)=O)C3=C(C(=O)C(C)=C(N)C3=O)N1C[C@@H]1N[C@@H]12
active: Potency [3] 0.674 µM | Potency [6] 5.35 µM | Potency [7] 8.49 µM
inactive: Potency [1] | Potency [9] | Potency [4] | Potency [8]

Nc1nc(Cl)nc2c1ncn2[C@@H]1O[C@H](CO)[C@@H](O)[C@@H]1F
inactive: Potency [1] | Potency [2] | Potency [4] | Potency [5] | Potency [6] | Potency [8]
active: Potency [3] 4.25 µM

C[N+]1(C)CCC(=C(c2ccccc2)c2ccccc2)CC1
inactive: Potency [1] | Potency [9] | max response [3] 7.64% | Potency [4] | Potency [5] | Potency [6] | Potency [7] | Potency [10] | Potency [8]

CC(=O)[C@H]1CC[C@H]2[C@@H]3C[C@H](C)C4=CC(=O)CC[C@]4(C)[C@H]3[C@@H](O)C[C@]12C
active: Potency [8] 1.69 µM
inactive: Potency [1] | Potency [2] | Potency [4] | Potency [5] | Potency [6] | Potency [7] | Potency [10]

Cc1nccn1-c1ccc(Sc2cccc(C3(C(N)=O)CCOCC3)c2)cc1
inactive: Potency [1] | Potency [4] | Potency [5] | Potency [7] | Potency [8]
active: Potency [9] 1.38 µM | Potency [3] 1.23 µM

c1ccc(COCc2ccccc2)cc1
inactive: Potency [1] | Potency [9] | max response [3] 16.4% | Potency [4] | Potency [5] | Potency [6] | Potency [7] | Potency [8]

O=C(CCCCCCCCC#CI)Oc1ccccc1
active: Potency [3] 5.35 µM | Potency [6] 4.77 µM
inactive: Potency [1] | Potency [9] | Potency [4] | Potency [5] | Potency [7] | Potency [8]

CCC(=O)OC/C=C/c1ccccc1
inactive: Potency [1] | Potency [9] | max response [3] 1.64% and -7.61% | Potency [4] | Potency [5] | Potency [6] | Potency [7] | Potency [10] | Potency [8]

O=C(CCCCCCC(=O)Nc1ccccc1)NO
active: Potency [9] 2.68 µM | Potency [3] 2.39 µM | Potency [10] 2.68 µM
inactive: Potency [1] | Potency [4] | Potency [7] | Potency [8]
